High-throughput results (PubChem)
Compounds with a hit are over-represented: about 6.8% of the library has one in this group of screens.
T cruzi growth-1 = T. cruzi intracellular proliferation inhibitors, primary screen, cell-based, beta-gal Tulahuen parasites, NIH3T3 host, luminescence. hit rate 5.9% among 77,000. T. cruzi beta-gal in NIH3T3, GalScreen luminescence, 90 h. inhibition, % at 8.34 µM. AID 624255, 2012;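 active = mean inhibition above about 93%, with at least 55% of replicates each passing it, limit read from the data, passing the limit was not always enough; inconclusive = only one of those two conditions holds; inactive = neither condition holds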
Pf Dd2 growth = P. falciparum Dd2 growth inhibitors, primary screen, SYBR Green fluorescence, single dose replicates | 72 h; stronger effect = lower value | activity change, % at 10 µM | hit rate 2.3% among 94,000 | AID 1159554, 2015; in the data active = activity change below about -80%; inconclusive = no clear call, values can overlap the other calls
C diff HTS = C. difficile growth inhibitors, primary screen, HTS; Clostridium difficile clinical isolate growth, OD600, 24 h; stronger effect = lower value; growth activity, negative = inhibition, % at 16 µg/mL (by protocol); hit rate 0.25% among 86,000;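 active = mean growth activity at or below -80% and every replicate also at or below -80%; inconclusive = mean at or below -80% but some replicate above -80%; inactive = mean growth activity above -80%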;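 note: 0% = DMSO wells and -100% = levofloxacin 16 µg/mL wells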
T cruzi growth-2 = T. cruzi intracellular proliferation inhibitors, confirmation, cell-based, NIH3T3 host, beta-gal parasite, luminescence, cherry-pick | inhibition, % at 8.35 µM | shares compounds with T cruzi growth-1 | hit rate 72% among 5,600 | T. cruzi beta-gal in NIH3T3, GalScreen luminescence, 90 h;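 active = mean replicate inhibition above about 95% and at least 55% of replicates individually reaching it, limit read from the data; inconclusive = only one of the two criteria is met; inactive = neither criterion is met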
T cruzi growth-3 = inhibitors of intracellular T. cruzi replication, confirmation, NIH3T3 host cells, beta-gal parasites, cherry-pick, set 2; shares compounds with T cruzi growth-1; T. cruzi beta-gal in NIH3T3, GalScreen luminescence, 90 h; inhibition, % at 2.09 µM; hit rate 21% among 5,600; AID 651740, 2012;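 active = mean inhibition above about 95%, with at least 55% of replicates also reaching it, limit read from the data; inconclusive = meets just one of the two conditions; inactive = meets neither condition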;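 note: plate controls were neutral control median for no effect and positive control median for full effect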
NIH3T3 tox = cytotoxicity in mouse NIH/3T3 fibroblasts, confirmation, cytotoxicity control for T. cruzi proliferation inhibitor project, cell-based, cherry-pick, single point | cytotoxicity (signal decrease), % at 8.35 µM | shares compounds with T cruzi growth-1 | NIH/3T3 viability, CellTiter-Glo ATP luminescence, 90 h | hit rate 14% among 5,600;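 active = mean signal decrease across replicates above about 35% based on untreated-well scatter, with enough replicates individually passing, limit read from the data; inconclusive = no rule stated though some were filed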;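 note: 0% = median of neutral control wells and 100% = median of positive control wells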
3T3 cytotox 2 = NIH/3T3 fibroblast cytotoxicity, confirmation, cytotoxicity control, cell-based, cherry-pick, single point, set 2. shares compounds with T cruzi growth-1. NIH/3T3 viability, CellTiter-Glo ATP luminescence, 90 h. inhibition, % at 24.9 µM. hit rate 56% among 5,600. AID 651744, 2012;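 active = mean loss of cell viability signal at or above a set limit, and enough replicates individually reaching it; inconclusive = meets only the mean limit or only the replicate share; inactive = meets neither condition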;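 note: 0% = median of neutral control wells and 100% = median of positive control wells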
* marks the source's active call; other numbers are inactive results; u = inconclusive; x = no result given.

SMILES	T cruzi growth-1	Pf Dd2 growth	C diff HTS	T cruzi growth-2	T cruzi growth-3	NIH3T3 tox	3T3 cytotox 2
CN1C[C@@H](O)COC[C@H]2O[C@@H](CC(=O)N3CCN(c4ccccc4)CC3)CC[C@@H]21	21	-20	-3	x	x	x	x
C[C@H](CO)N1C[C@H](C)[C@@H](CN(C)Cc2ccc(C(=O)Nc3ccccc3N)cc2)Oc2c(NC(=O)c3cnccn3)cccc2C1=O	106*	-92*	-9	104*	104*	32	52*
C[C@H]1CN([C@@H](C)CO)C(=O)Cc2cc(NC(=O)Nc3ccccc3)ccc2O[C@H]1CN(C)CC1CC1	34	-75	-6	x	x	x	x
C[C@H]1CN([C@@H](C)CO)S(=O)(=O)c2ccc(C#CCN(C)C)cc2O[C@@H]1CN(C)S(C)(=O)=O	18	x	11	x	x	x	x
C[C@H](CO)N1C[C@H](C)[C@@H](CN(C)C(=O)Cc2ccncc2)Oc2cc(C#CC3CC3)ccc2S1(=O)=O	97*	-16	-1	102*	58	6	9
C[C@@H]1CN([C@@H](C)CO)C(=O)c2cc(NC(=O)CCN3CCOCC3)ccc2O[C@@H]1CN(C)Cc1ccc(C(=O)Nc2ccccc2N)cc1	x	-7	3	x	x	x	x
C[C@@H]1CN([C@@H](C)CO)C(=O)c2cc(NC(=O)Nc3ccc(C(F)(F)F)cc3)ccc2O[C@@H](C)CCCCO[C@@H]1CN(C)S(=O)(=O)c1cccs1	37	-56	7	x	x	x	x
CCCNC(=O)[C@@H]1[C@@H](CO)[C@@H]2Cn3c(ccc(-c4ccccc4OC)c3=O)[C@@H]2N1C(=O)CC	13	13	3	x	x	x	x
C[C@H]1CN([C@@H](C)CO)C(=O)Cc2cc(N(C)C)ccc2O[C@@H]1CN(C)CC1CC1	5	45	-9	x	x	x	x
CO[C@@H]1CN(C)C(=O)c2ccc(NS(=O)(=O)CC(F)(F)F)cc2OC[C@@H](C)N(C(=O)c2ccc3c(c2)OCO3)C[C@@H]1C	-24	20	0	x	x	x	x
O=C(C[C@H]1C=C[C@H](NS(=O)(=O)c2ccccc2)[C@H](CO)O1)N1CCC(Cc2ccccc2)CC1	x	11	-6	x	x	x	x
O=C(C[C@@H]1C=C[C@@H](NC(=O)c2ccncc2)[C@@H](CO)O1)Nc1ccccc1	x	27	-3	x	x	x	x
O=S(=O)(c1ccc(F)cc1)N1CCCCN2[C@@H](CO)[C@H](c3ccc(-c4ccccc4F)cc3)[C@@H]2C1	106*	10	-2	91	51	77*	100*
CNC[C@@H]1Oc2cc(C#Cc3ccc(OC)cc3)ccc2S(=O)(=O)N([C@H](C)CO)C[C@H]1C	103*	-56	0	107*	81	15	105*
CC(C)C#Cc1ccc2c(c1)O[C@@H](CN(C)CC1CCCC1)[C@H](C)CN([C@H](C)CO)S2(=O)=O	92*	-47	6	105*	98*	55*	104*
C[C@@H]1CCCCO[C@@H](CN(C)S(=O)(=O)c2ccc(Cl)cc2)[C@H](C)CN([C@@H](C)CO)C(=O)c2cc(N(C)C)ccc2O1	81	-79	-5	x	x	x	x
COCC(=O)N1[C@H](CO)[C@H]2c3ccccc3N(C(=O)Nc3cc(F)ccc3F)C[C@H]21	-2	10	0	x	x	x	x
